Screening results as filed in PubChem BioAssay.
Sfp PPTase inh – inhibitors of Bacillus subtilis Sfp phosphopantetheinyl transferase; Q9F4F7; Biochemical Sfp PPTase activity, qHTS; Potency, µM, usual class: inhibitors; 3.5% of 310,000 active; AID 1490;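 also: the enzyme is Sfp with the accession as filed and its product quenches rhodamine fluorescence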
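Reaction rates are the 30-min fluorescence difference (ex 525, em 598 nm) in wells containing 15 nM Sfp, 5 uM rhodamine-CoA and 12.5 uM BHQ-2-YbbR at pH 7.6 with 10 mM MgCl2.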
ELG1 DNA repair – inhibitors of ELG1-dependent DNA repair in HEK293T cells; HEK293T ELG1-luciferase reporter, luminescence, 16 h; DNA damage induced by 5-fluorouridine; 2.3% of 330,000 active; Potency, µM (series often up to 46.1 µM), hits mostly inhibitors; also: nearly all actives have a fitted effect of over 55% in size
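Luminescence from the luciferase reporter, measured 30 min after ONE-Glo reagent at room temperature, was the read-out. Beforehand, 2,000 cells per well were exposed for 16 hr at 37 °C to 5-fluorouridine together with compound or vehicle.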
Giardia kill – Giardia lamblia killing; Giardia lamblia trophozoite viability; activity change, % at 7.66 µM, hits read low; 0.15% of 340,000 active; AID 540267; in the data active = activity change below about -80%; inconclusive = between about -30% and that limit;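 also: parasites exposed to compound for two days anaerobically before the ATP read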
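Trophozoite viability was measured as ATP-dependent luminescence, read 15-30 min after reagent addition. Before that, parasites at 100 cells/well were exposed to compounds for 48 h, anaerobically, at 37 deg C.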
FBPA coupling cs – counter-screen for Giardia aldolase inhibitors: coupling enzyme system; coupling enzyme system counterscreen, AmpLite Red fluorescence; activity change, negative = inhibition, % at 58.2 µM, hits read low; 0.67% of 290,000 active; AID 2472; in the data active = activity change below about -30%
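Fluorescence at 525 nm excitation and 598 nm emission measured inhibition of the coupled detection system without aldolase. Compounds (at 57.5 uM final) were preincubated 10 min at room temperature with coupling enzyme reagent before a 20 min substrate/AmpLite Red step.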
Numbers stand for hits; – = inactive; ? = inconclusive; · = not tested or not shown. Hits are enriched below; roughly 5.5% of the tested compounds scored in any of these assays. Unless noted, calls follow the shape of the dose curve; as a rule, active = well fitted curve in the direction sought with a large enough effect; inconclusive = small, poorly fitted or top-dose-only effect, or another doubt; inactive = no such curve, though single readings can be large; an effect the other way counts as inactive or inconclusive.

SMILES	Sfp PPTase inh	ELG1 DNA repair	Giardia kill	FBPA coupling cs
Cc1ccc(Cn2c(CO)cnc2SCC(=O)Nc2ccc(C)c(Cl)c2)cc1	·	·	–	·
COC(=O)C1=C(C)NC(=O)/C1=C\c1cc(C)n(-c2ccccc2C)c1C	–	21µM	–	–
COc1ccc(C(=S)N2CCOCC2)cc1OS(=O)(=O)c1ccc(Br)cc1	–	?	–	·
Cc1nn(Cc2cccc(C(=O)NC34CC5CC(CC(C5)C3)C4)c2)c(C)c1Br	–	23µM	–	–
NC(=O)c1ccc(-n2nnnc2SCc2ccccc2)cc1	–	–	–	–
Cc1ccc(-c2cc(C(=O)N(C)CC(=O)Nc3ccccc3Br)c3ccccc3n2)o1	·	5.2µM	–	·
CCCCCCCCC1=NCCc2c1[nH]c1ccccc21	56.2µM	–	–	–
COc1ccc(Oc2ncc3nc(-c4cn(C)c5ccccc45)c(=O)n(C)c3n2)cc1	–	·	·	–
C/C(=N\NC(=O)CN(c1ccccc1)S(C)(=O)=O)c1ccccc1O	–	16µM	–	–
Cc1ccc(C2C(C(=O)c3ccco3)=C(O)C(=O)N2c2nnc(C)s2)cc1 (configuration not stated)	89.1µM	–	–	–
Cc1cc2cc(CN(Cc3ccc4c(c3)OCO4)C(=O)c3cnccn3)c3nnnn3c2cc1C	–	16µM	–	–
COCCn1c(CN2CCc3ccccc3C2)nc2c1c(=O)n(C)c(=O)n2C	–	6.5µM	–	–
O=C(/C=C\c1ccc(-c2ccccc2)o1)c1ccccc1	11µM	?	–	–
COc1ccc(C)cc1NC(=O)C(c1ccccc1)N1CCN(CC(=O)NC2CC2)CC1 (configuration not stated)	·	–	–	·
O=C(/C=C/c1cccc([N+](=O)[O-])c1)N1CCN(S(=O)(=O)c2cccs2)CC1	–	?	–	–
CCn1cc(C(=O)N2CCCC2)c(=O)c2cc(S(=O)(=O)N3CC(C)CC(C)C3)ccc21 (configuration not stated)	–	–	–	–
C=CCNC(=S)NS(=O)(=O)c1cccs1	22µM	–	–	–
COC(=O)CCC(=O)OC1(C)C(=O)C2=CN(CCc3ccccn3)C(c3ccc(OC)cc3)=CC2=C(Br)C1=O (configuration not stated)	–	·	–	–
CCN(CC)S(=O)(=O)c1ccc(-c2nnc(SCC(N)=O)n2CC)cc1	–	–	–	–
CCOC(=O)C1CCCN(C(=O)c2cc3cc4ccc(OC)cc4nc3o2)C1 (configuration not stated)	–	–	–	·
O=C(O)c1ccc(NC2=C/C(=N/S(=O)(=O)c3ccccc3)c3ccccc3C2=O)cc1	–	4.6µM	–	-47
Cn1nccc1C(=O)NC1CCCc2c1cnn2-c1ccc(C(C)(C)C)cc1 (configuration not stated)	–	–	–	·
CC(C)[C@H](NS(=O)(=O)c1ccccc1)C(=O)OCC(=O)NC1CCCCC1	·	–	–	·
O=C1OC(CO)CN1Cc1ccccc1 (configuration not stated)	–	–	–	–
c1ccc(-c2noc(-c3cccc4ccccc34)n2)cc1	–	?	–	–
SMILES	Sfp PPTase inh	ELG1 DNA repair	Giardia kill	FBPA coupling cs
O=C(CN1C(=O)C2CCCCC2C1=O)Nc1nc(-c2ccccn2)cs1 (configuration not stated)	16µM	?	–	–
CN(C)C(=O)c1ccc(NC(=O)COC(=O)C2(c3ccccc3)CCCC2)cc1	·	?	–	·
CC[C@]12c3[nH]c4ccccc4c3CCN1C(=O)C(CC(=O)NCCC1=CCCCC1)C[C@@H]2C(=O)N1CCN(C(=O)C2CC2)CC1 (some centres not stated)	·	–	–	·
ClCC1=Nc2cccc3cccc(c23)N1	63µM	?	·	–
O=C1C(=O)N(CCN2CCOCC2)C(c2cccnc2)/C1=C(/O)c1ccccc1 (configuration not stated)	–	–	·	–
O=C(O)c1cccc(-n2cccc2/C=C2/NC(=O)N(Cc3ccccc3F)C2=O)c1	50µM	–	–	–
O=C(O)c1ccc(Cl)c(S(=O)(=O)Nc2ccccc2Cc2ccccc2)c1	–	–	–	–
Cc1nc2c3ccccc3nc(SCC(=O)c3ccc(Cl)cc3)n2n1	?	–	–	–
CCOCCn1c(=NC(=O)CSCC(=O)Nc2cc(C)on2)sc2cc(OC)ccc21	–	14.6µM	–	·
Cc1nc2ccc(NC(=O)c3cccc(S(=O)(=O)N(C)c4ccccc4)c3)cc2s1	–	18.4µM	–	–
CCCCCCCCCCn1c2c(c(=N)c3c1CCC3)CCC2	28µM	?	–	–
O=C(COC(=O)c1cncc(Br)c1)NC12CC3CC(CC(C3)C1)C2	·	–	·	·
CCc1nc2c(sc3nc4c(cc32)COC(C)(C)C4)c(=O)n1Cc1ccco1	3.55µM	?	–	–
CCOC(=O)CSc1nc(-c2ccc(OC)cc2)ns1	22µM	?	–	–
COc1ccc(-n2nc(C(=O)NCC(=O)Nc3ccc(F)cc3)c3ccccc3c2=O)cc1	–	?	–	–
Cc1ccccc1NC(=O)CSc1nnc(C)c2ccccc12	–	–	–	–
CC(C)C[C@H](N)c1nnc(S(=O)(=O)Cc2cccc(F)c2)o1	18µM	–	–	–
C#CCOCCOCCOCCNc1nc(N2CCN(C(=O)C(Cc3cc4ccccc4[nH]3)n3cc(C(N)C(C)CC)nn3)CC2)nc(N2CCN(C(=O)C(Cc3cc4ccccc4[nH]3)n3cc(C(N)C(C)CC)nn3)CC2)n1 (configuration not stated)	17.8µM	?	–	–
O=C(Nc1ncc(Cc2ccccc2Cl)s1)c1ccc([N+](=O)[O-])cc1	–	–	–	–
CN(C)C(=S)Nc1ccc2c(c1)OCO2	22µM	–	–	–
COc1ccccc1N1CSC2=C(C#N)C(c3ccc(SC)cc3)CC(=O)N2C1 (configuration not stated)	3.5µM	–	–	-38
CCOc1ccc(N2CC(C(=O)Nc3cccc(C(=O)NC4CC4)c3)CC2=O)cc1 (configuration not stated)	·	–	–	·
O=C1/C(=C/c2ccc(F)cc2)SC(=S)N1Nc1ncc(C(F)(F)F)cc1Cl	50µM	?	–	–
COc1cccc(C2CC(=O)N3CN(c4cccc(Cl)c4C)CSC3=C2C#N)c1OC (configuration not stated)	3.55µM	–	–	–
COc1cccc(C(=O)NN2C(=O)C3C4C=CC(O4)C3C2=O)c1 (configuration not stated)	?	–	–	–
SMILES	Sfp PPTase inh	ELG1 DNA repair	Giardia kill	FBPA coupling cs
CCOC(=O)c1c(-c2ccccc2)csc1NC(=O)c1cc(S(=O)(=O)N2CCOCC2)ccc1C	?	10µM	–	–
Cc1ccc(CNC(=O)CSc2ccc(-c3ccco3)nn2)cc1	–	–	–	–
O=C1c2ccccc2C(=O)N1CCCCN(C(=O)c1cc([N+](=O)[O-])cc([N+](=O)[O-])c1)c1ccc(Cl)cc1	–	–	–	–
COCC(=O)Nc1ccccc1-c1ccccc1	–	–	–	–
O=C(Nc1cccnc1)c1ccc(N2CCCC2)c([N+](=O)[O-])c1	–	–	–	–
CCN1CCN(C(=S)Nc2ccc(Cl)cc2)CC1	–	–	–	–
COc1ccc(N2CC(C(=O)NCc3n[nH]c(=O)c4ccccc34)CC2=O)cc1 (configuration not stated)	·	–	–	·
COc1ccc(-c2csc(NNC3=NCCCCC3)n2)cc1	13µM	?	–	–
COc1cc(SC)ccc1C(=O)N1CCN(c2ccccc2OC)CC1	–	?	–	–
CCC(CO)Oc1cc(NC(=O)c2ccccc2C)c2ncn(C(C)C)c2c1 (configuration not stated)	·	–	–	·
COc1cc(OC)cc(C(=O)Nn2c(C)nc3ccccc3c2=O)c1	–	–	–	–
COCCN1C(=O)/C(=C2/C(=O)N(CC(=O)Nc3ccccc3Cl)c3ccccc32)SC1=S	–	–	–	–
COc1ccc(C(=O)NC2CCCc3c2cnn3-c2ccc(C)c(C)c2)c(OC)c1OC (configuration not stated)	–	18.3µM	–	·
